Assay results as given in ChEMBL document CHEMBL3988442, “University of Dundee, Small-Polar-MMV Screening Library” (2021).
The whole screen tested about 38,000 compounds, of which about 1,200 (3.2%) showed an effect of 50% or more. The median lay at about -58%. Shown is part of a subset that was picked to be rich in strong results.

test system: Plasmodium falciparum; assay: Calibr Malaria Delayed Death Assay SOP; assay type: functional, organism-based; design: scale not given: in the data most compounds retested in dose-response had high values; settings: concentration 4.99e-06 (unit not given; other assays of the set use mol/L)

SMILES	Percent Effect [%]
O=C(c1cc(C2CC2)no1)N1C[C@H]2CC[C@@H]1CN(Cc1ccccn1)C2	5.083
CCn1cnnc1CNC(=O)N1CCN(c2cccc(C)c2)CC1	-132.8
O=C(Cn1nc(Br)nc1Br)N1CCCCC1	-129.7
CC(C)CNC(=O)c1cn(C)c(=O)c2ccccc12	-112.9
Cl.NCC1(c2cccc(Br)c2)CCOCC1	78.65
O=C(c1ccccn1)N1CCc2ncnc(-c3ccncc3)c2CC1	-17.27
CN(C)CCN1CCOCC12CCN(C(=O)C1CC1)CC2.O=C(O)C(F)(F)F.O=C(O)C(F)(F)F	-16.92
Cc1ccc(S(=O)(=O)N2CCN(C)C3(CCC(=O)N(C)CC3)C2)s1 (configuration not stated)	-170.6
CN(C)c1nc2sc(C(=O)N3CCNC(=O)CC3)cc2s1	-35.45
Cc1c(C(=O)N2CCOCC2)n(C)c2ccc(Cl)cc12.Cl	-79.72
Cc1nc[nH]c1CN(Cc1ccccc1)Cc1nccs1	74.62
OC1CCN(c2ccnc3c(F)cc(Br)cc23)CC1	-18.79
Cc1ccccc1C1CCN(CCNC(=O)CS(C)(=O)=O)C1 (configuration not stated)	-6.702
Cc1cc2n(n1)CC(CNC1CCN(c3ccccn3)CC1)CN2 (configuration not stated)	-51.76
CN(Cc1ccc2c(c1)OCCO2)Cn1nc(C(C)(C)C)ccc1=O	-39.48
CN(Cc1nccs1)c1nc(-c2ccccn2)nc2c1CCNCC2	83.34
CN(Cc1ccccc1-n1cccn1)c1nc(N)nc2c1CCNCC2	-16.16
CN1CCC2(CCCN(S(=O)(=O)c3ccc(-c4cnco4)s3)C2)C1 (configuration not stated)	50.7
CCC1CN(CC(=O)NCCN(CC)CC)c2ccccc2S1 (configuration not stated)	75.77
NC(=O)Cc1ccc(OCc2noc(C(=O)N3CCCC3)n2)cc1	-126.1
Cc1noc(C2CCC3(CCN(C(=O)c4ccncn4)CC3)O2)n1 (configuration not stated)	-45.98
COCCN1CCN(CCCS(=O)(=O)c2ccccc2)CC1C (configuration not stated)	-125.8
Cc1noc(C)c1CSCc1csc(CS(C)(=O)=O)n1	-34.91
CC(NC1CCCC1)c1ccccc1-n1cccn1 (configuration not stated)	80.66
NCC1Cc2cccc(-c3nccc(N4CCC(O)CC4)n3)c2O1 (configuration not stated)	16.4

SMILES	Percent Effect [%]
COc1ccc(CN)c(OC(F)F)c1.Cl	-30.28
COc1ccc(-c2c(C)nn3c(=N)c(C#N)n[nH]c23)cc1	-120.8
Cc1cc2n(n1)CC(CNC1CCN(C3CC3)CC1)CN2 (configuration not stated)	-73.71
COc1ccc2nnc(C(=O)NCC3CCCC3)nc2c1	-78.39
NCC(CO)Cc1ccc(C(F)(F)F)cc1 (configuration not stated)	-43.7
CCC1CN(CC(=O)NCCN2CCCC2)c2ccccc2S1 (configuration not stated)	62.37
CN1CCN(S(=O)(=O)c2cccnc2)c2cnccc21	-116.1
Cc1cccc(C2CCCCCN2Cc2cn(C)nc2C)c1 (configuration not stated)	32.86
CC(=O)N1CCCC2(C1)CN(C(=O)Cc1ccccc1)CCO2 (configuration not stated)	-122.2
Cc1ccc(CN2CCc3onc(COc4cccnc4)c3C2)s1.O=C(O)C(F)(F)F.O=C(O)C(F)(F)F	3.567
CCC1CN(CC(=O)NCCN2CCCCC2)c2ccccc2S1 (configuration not stated)	71.16
Cc1cnc(CN(C)Cc2cc3c(cc2OC(F)F)OCO3)o1	-25.68
CCCOc1cc(C)ccc1NC(=O)NCCNC(=O)C(C)C	-67.23
COc1ccc(-c2cc(CN)ccc2F)c(OC)c1OC	12.18
CC(C)N1CCC(CNC(=O)CCc2cc(F)ccc2F)C1 (configuration not stated)	6.837
CCOC(=O)[C@H]1[C@@H](O)C(=O)N(C)C12CCN(S(=O)(=O)CC)CC2	-82.82
CCn1nc(C)c2ccn(CC(=O)NCCN3CCCCC3)c(=O)c21	-46.75
NCC1(c2cccc(C(F)(F)F)c2)CCC1	23
Cc1nccc(CNC(=O)N(CCCO)C2CCc3ccccc32)n1 (configuration not stated)	-86.6
Cc1ccc2nc(CN(C)Cc3[nH]nc4c3CCC4)[nH]c2c1C	36.38
Cc1cc(CN(C)C(=O)C(c2ccccc2)N2CCSCC2)no1 (configuration not stated)	-62.62
Cn1cnc2c1C(COCC1CC1)CN(c1ncccn1)C2.O=C(O)C(F)(F)F.O=C(O)C(F)(F)F (configuration not stated)	-186
Cc1cccc(-n2ncc3c(=O)n(CCN4CCCCC4)cnc32)c1C	-32.3
Cc1ccc(-c2cn3c(n2)CO[C@@H](CNCc2nccn2C)C3)cc1	87.31
Cc1ccccc1CN1CCC(NCC2CNc3ccnn3C2)CC1 (configuration not stated)	66.35

SMILES	Percent Effect [%]
O=C(O)C(F)(F)F.O=C1C[C@H]2[C@@H](CCN2C(=O)c2ccoc2)N1CCN1CCOCC1	-16.54
CCC(CNC(=O)c1cncc(Br)c1)N1CCc2ccccc2C1 (configuration not stated)	65.67
NC(=O)N1CCC2(CCN(Cc3ccccn3)C2=O)C1.O=C(O)C(F)(F)F (configuration not stated)	-110.7
COc1cccc(CN2C[C@@H]3COC[C@]3(COCc3ccccn3)C2)c1.O=C(O)C(F)(F)F.O=C(O)C(F)(F)F	58.94
Cc1cc2n(n1)CC(CNC1CCN(C(=O)C3CC3)CC1)CN2 (configuration not stated)	-153
Cc1cc(C)n(-c2cncc(NCCNS(C)(=O)=O)n2)n1	-82.28
Cc1nc(CN2CCO[C@H]3[C@@H](Oc4ccccn4)CC[C@@H]32)cs1.O=C(O)C(F)(F)F.O=C(O)C(F)(F)F	-51.07
CC(C)Oc1ncccc1CNC(=O)c1ccc(=O)[nH]n1	-94.73
CS(=O)(=O)NCc1ncn2c1CN(C(=O)C1CCCCC1)CCC2	-51.87
CCn1nc(CC(C)C)cc1C(=O)NCCCN1CCOCC1	-66.39
O=C(CN1C[C@H]2CC[C@@H]1CN(Cc1ccccn1)C2)NCc1cccs1	67.17
Cc1cc2n(n1)CC(CNC1CCN(Cc3ccncc3)CC1)CN2 (configuration not stated)	-3.89
CC(C)C(=O)N1CCN(Cc2cnn(C)c2)CC2(CC(=O)N(C)C2)C1.O=C(O)C(F)(F)F (configuration not stated)	-69.27
Cc1ncncc1C(=O)N1CCCC(c2[nH]ncc2S(C)(=O)=O)C1 (configuration not stated)	-131.2
Cc1c(C(=O)N2CCN(C)CC2)n(C)c2ccc(Cl)cc12	-1.924
CC(C)Nc1nc2c(cc1C(=O)O)CCN(Cc1ccsc1)CC2.O=C(O)C(F)(F)F.O=C(O)C(F)(F)F	-107.1
CCOCc1nc2c(c(N(C)Cc3snnc3C)n1)CCNCC2	-53.15
CN(Cc1nccs1)C1CCN(c2ncccn2)CC1	-79.31
CN1CCCN(S(=O)(=O)c2cnn(C)c2)c2cc(Cl)ccc21	-19.46
Cn1ccnc1CN1CCCN(C(=O)c2ccc3c(c2)OCO3)CC1	-109.5
COc1ccc(-c2c(C(C)C)nn3c(=N)c(C#N)n[nH]c23)cc1	-149.3
COc1cc(CN2CCCCCC2c2cccs2)cc(OC)c1O (configuration not stated)	-97.62
CC1(C)CC(N(Cc2cccnc2)Cc2cccnc2)CC(C)(C)N1.O=C(O)CC(O)(CC(=O)O)C(=O)O	-10.22
O=S(=O)(c1ccc(-c2cnco2)cc1)N1CCCC(O)(CO)CC1 (configuration not stated)	-42.75
O=C(O)C(F)(F)F.O=C(O)C(F)(F)F.c1cncc(CO[C@H]2CN(Cc3ccco3)[C@@H]3COC[C@H]23)c1	-20

SMILES	Percent Effect [%]
CC(C)CCN1C2(CCN(C(=O)C3(C)CC3)C2)c2ccccc2S1(=O)=O (configuration not stated)	-11.02
O=C(NCCNc1cccnc1)C(c1cccnc1)N1CCCC1 (configuration not stated)	-14.56
COCc1noc(CNc2nc(C3CCCC3)nc3c2CCNCC3)n1	26.49
O=C(NCCN1CCCCC1)c1cccc(Cl)c1Cl	47.98
CN(Cc1cccnc1)c1nccc(N2CCN[C@H]3CS(=O)(=O)C[C@H]32)n1	-59
Cc1c(C2N3C[C@]4(C(C)C)CN2C[C@](C(C)C)(C3)C4=O)[nH]c(=O)[nH]c1=O (some centres not stated)	-140.7
CC(=O)c1ccc(NC(=O)N[C@H](C(=O)O)C(C)C)cc1	-95.29
COCCN(Cc1ccccc1)C(=O)c1cnn(C)c1C	-75.6
OC(CNc1nc(C2CCCC2)nc2c1CCNCC2)C(F)(F)F (configuration not stated)	63.72
O=C(O)Cn1ccc(=O)c2cc(Cl)ccc21	-122.9
CCc1ncc2c(n1)CN(Cc1nnc(CC)o1)CC2	-50.82
O=C(c1cccnc1SCc1ccccc1)N1CCOCC1	-36.51
O=C(NCCN1CCCCC1)C(c1ccccc1)N1CCCC1 (configuration not stated)	79.97
COc1cc(CCC(=O)NC(C)C)ccc1OCC(F)(F)F	-88.73
CC(C)n1cc(-c2nc3cc(S(=O)(=O)N4CCCC4)ccc3n2C)cn1	-92.66
OC1CCN(c2ccnc(NCCc3ccccc3Cl)n2)CC1	-52.91
COc1ccc(-c2ccnc(N)c2)c(OC)c1	-94.95
COc1ccc(-c2nnc(CNCCn3cc(C)cn3)o2)cc1	-61.63
c1ccc(-c2nc3c(c(NCCn4ccnn4)n2)CCNCC3)nc1	6.036
Cc1ccc(S(=O)(=O)N2C[C@H](C3CC3)[C@@H](N)C2)cc1F	14.36
CCN1CCC(NC(=O)CN2CCCC(NS(C)(=O)=O)C2)CC1 (configuration not stated)	-94.92
COc1cc(F)ccc1N(C)Cc1cccnc1	-76.29
